Measured values reported in ChEMBL document CHEMBL1961873, “Compounds: GSK PKIS; Assays: Nanosyn kinase panel” (2012).

What was measured:
[1] = tested on: Tyrosine-protein kinase ABL1 (Homo sapiens), P00519 [T315I]; settings: at 1 µM
[2] = tested on: Tyrosine-protein kinase ABL1 (Homo sapiens), P00519 [Y253F]; settings: at 0.1 µM
[3] = tested on: Tyrosine-protein kinase ABL1 (Homo sapiens), P00519 [Y253F]; settings: at 1 µM
[4] = target: Tyrosine-protein kinase ABL1 (Homo sapiens) (UniProt P00519); settings: at 0.1 µM
[5] = target: Tyrosine-protein kinase ABL1 (Homo sapiens) (UniProt P00519); settings: at 1 µM
[6] = target: ALK tyrosine kinase receptor (Homo sapiens) (UniProt Q9UM73); settings: at 0.1 µM
Sequence of ALK tyrosine kinase receptor (Homo sapiens) (Q9UM73 19-1620 limits assumed): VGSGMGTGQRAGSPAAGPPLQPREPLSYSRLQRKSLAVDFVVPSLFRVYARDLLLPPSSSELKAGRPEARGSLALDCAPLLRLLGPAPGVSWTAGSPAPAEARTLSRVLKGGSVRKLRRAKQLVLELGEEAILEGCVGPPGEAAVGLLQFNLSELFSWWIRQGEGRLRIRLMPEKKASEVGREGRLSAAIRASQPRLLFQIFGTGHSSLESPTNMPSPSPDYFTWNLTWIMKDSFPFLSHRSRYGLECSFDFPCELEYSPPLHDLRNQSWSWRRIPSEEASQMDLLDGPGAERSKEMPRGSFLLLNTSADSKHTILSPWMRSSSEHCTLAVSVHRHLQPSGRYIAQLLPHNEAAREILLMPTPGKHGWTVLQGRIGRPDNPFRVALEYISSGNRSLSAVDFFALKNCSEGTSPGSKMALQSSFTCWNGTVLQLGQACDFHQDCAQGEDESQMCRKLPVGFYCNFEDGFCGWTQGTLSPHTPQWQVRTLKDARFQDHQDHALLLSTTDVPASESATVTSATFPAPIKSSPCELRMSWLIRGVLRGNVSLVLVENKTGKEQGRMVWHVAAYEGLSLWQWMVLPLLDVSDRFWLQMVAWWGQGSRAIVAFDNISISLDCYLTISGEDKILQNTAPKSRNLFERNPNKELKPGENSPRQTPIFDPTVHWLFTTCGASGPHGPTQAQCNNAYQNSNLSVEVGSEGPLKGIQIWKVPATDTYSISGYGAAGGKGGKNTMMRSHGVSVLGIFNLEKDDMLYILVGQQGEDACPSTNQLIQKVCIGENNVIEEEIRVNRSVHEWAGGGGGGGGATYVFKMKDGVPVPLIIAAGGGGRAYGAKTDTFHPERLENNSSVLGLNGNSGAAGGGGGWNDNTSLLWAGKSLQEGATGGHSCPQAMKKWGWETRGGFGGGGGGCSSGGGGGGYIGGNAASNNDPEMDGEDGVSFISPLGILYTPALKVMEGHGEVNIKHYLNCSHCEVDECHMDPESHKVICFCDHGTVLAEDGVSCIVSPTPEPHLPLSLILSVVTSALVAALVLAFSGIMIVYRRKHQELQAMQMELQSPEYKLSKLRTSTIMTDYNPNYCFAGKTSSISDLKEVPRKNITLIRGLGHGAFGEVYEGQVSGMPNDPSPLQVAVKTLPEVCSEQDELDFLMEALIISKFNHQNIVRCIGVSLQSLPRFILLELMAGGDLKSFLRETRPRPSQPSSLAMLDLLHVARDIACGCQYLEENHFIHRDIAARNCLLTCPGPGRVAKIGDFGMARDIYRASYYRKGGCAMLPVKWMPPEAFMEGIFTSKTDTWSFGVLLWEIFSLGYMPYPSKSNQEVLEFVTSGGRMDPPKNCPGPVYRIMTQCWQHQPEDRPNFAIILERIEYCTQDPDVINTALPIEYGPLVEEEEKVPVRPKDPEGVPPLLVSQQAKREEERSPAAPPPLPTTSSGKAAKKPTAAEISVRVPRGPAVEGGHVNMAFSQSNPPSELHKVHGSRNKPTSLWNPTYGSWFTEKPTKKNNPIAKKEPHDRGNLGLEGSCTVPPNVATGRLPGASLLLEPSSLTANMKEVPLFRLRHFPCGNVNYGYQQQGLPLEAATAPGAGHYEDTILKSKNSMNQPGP

[7] = target: ALK tyrosine kinase receptor (Homo sapiens) (UniProt Q9UM73); settings: at 1 µM
[8] = target: Tyrosine-protein kinase ABL2 (Homo sapiens) (UniProt P42684); settings: at 0.1 µM
[9] = target: Tyrosine-protein kinase ABL2 (Homo sapiens) (UniProt P42684); settings: at 1 µM
[10] = target: Tyrosine-protein kinase receptor UFO (Homo sapiens) (UniProt P30530); settings: at 0.1 µM
Sequence of Tyrosine-protein kinase receptor UFO (Homo sapiens) (P30530 whole entry): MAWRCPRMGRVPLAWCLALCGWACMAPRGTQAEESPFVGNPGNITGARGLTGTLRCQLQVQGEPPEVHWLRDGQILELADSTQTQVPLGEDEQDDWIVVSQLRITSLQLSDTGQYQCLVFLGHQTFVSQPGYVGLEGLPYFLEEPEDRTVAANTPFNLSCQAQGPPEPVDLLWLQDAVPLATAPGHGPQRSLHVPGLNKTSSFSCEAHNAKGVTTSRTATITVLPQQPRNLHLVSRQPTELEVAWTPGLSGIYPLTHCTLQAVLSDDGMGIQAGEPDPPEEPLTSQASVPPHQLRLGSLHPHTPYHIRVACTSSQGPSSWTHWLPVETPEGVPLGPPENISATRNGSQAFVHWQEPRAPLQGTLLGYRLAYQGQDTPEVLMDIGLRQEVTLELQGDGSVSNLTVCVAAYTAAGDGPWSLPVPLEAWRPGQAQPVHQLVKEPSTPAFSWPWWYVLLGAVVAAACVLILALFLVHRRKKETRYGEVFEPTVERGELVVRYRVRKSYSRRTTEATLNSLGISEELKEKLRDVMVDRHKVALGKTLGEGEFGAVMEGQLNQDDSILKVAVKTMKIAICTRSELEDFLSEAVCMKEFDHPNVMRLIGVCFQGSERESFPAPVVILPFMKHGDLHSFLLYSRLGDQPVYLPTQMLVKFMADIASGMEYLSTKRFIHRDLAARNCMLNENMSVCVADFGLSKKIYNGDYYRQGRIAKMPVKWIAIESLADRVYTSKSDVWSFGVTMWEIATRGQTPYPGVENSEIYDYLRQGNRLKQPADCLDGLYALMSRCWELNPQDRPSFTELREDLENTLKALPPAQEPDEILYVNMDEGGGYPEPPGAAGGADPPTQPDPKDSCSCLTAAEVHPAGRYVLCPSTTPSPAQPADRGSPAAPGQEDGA

[11] = target: Tyrosine-protein kinase receptor UFO (Homo sapiens) (UniProt P30530); settings: at 1 µM
[12] = target: Tyrosine-protein kinase Blk (Homo sapiens) (UniProt P51451); settings: at 0.1 µM
Sequence of Tyrosine-protein kinase Blk (Homo sapiens) (P51451 2-505 limits assumed): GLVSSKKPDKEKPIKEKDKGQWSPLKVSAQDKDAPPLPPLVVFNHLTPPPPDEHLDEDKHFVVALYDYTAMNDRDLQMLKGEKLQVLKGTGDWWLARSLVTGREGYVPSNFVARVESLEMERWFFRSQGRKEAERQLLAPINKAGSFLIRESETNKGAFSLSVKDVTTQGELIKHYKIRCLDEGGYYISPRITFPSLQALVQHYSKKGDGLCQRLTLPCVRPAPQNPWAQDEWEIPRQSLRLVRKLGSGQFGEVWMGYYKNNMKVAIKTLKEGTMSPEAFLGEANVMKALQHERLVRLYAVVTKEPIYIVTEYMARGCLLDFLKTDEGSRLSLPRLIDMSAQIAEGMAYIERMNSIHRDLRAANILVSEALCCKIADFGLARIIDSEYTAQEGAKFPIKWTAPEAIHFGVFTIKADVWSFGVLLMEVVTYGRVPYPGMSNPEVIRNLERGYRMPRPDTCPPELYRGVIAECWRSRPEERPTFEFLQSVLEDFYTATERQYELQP

[13] = target: Tyrosine-protein kinase Blk (Homo sapiens) (UniProt P51451); settings: at 1 µM
[14] = target: T1, Cytoplasmic tyrosine-protein kinase BMX (Homo sapiens) (UniProt P51813); settings: at 0.1 µM
T1 sequence (whole entry): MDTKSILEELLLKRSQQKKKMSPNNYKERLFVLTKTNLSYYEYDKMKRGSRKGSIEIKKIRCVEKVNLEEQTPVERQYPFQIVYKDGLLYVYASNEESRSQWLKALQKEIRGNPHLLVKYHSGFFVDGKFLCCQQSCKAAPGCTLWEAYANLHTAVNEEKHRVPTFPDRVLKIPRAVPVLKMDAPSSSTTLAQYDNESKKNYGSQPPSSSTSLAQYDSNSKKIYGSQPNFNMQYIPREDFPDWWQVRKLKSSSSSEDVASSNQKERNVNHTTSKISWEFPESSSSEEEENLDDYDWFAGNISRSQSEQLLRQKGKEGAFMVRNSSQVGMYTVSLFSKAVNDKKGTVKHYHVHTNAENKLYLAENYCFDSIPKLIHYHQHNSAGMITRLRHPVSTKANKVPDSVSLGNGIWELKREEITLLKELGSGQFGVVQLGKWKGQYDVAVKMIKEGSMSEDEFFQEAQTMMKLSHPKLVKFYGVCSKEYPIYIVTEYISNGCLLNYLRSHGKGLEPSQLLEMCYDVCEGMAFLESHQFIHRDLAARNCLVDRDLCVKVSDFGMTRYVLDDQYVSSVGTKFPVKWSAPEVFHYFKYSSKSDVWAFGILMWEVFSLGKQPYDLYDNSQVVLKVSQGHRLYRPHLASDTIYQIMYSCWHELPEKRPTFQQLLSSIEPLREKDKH

[15] = target: T1, Cytoplasmic tyrosine-protein kinase BMX (Homo sapiens); settings: at 1 µM
[16] = target: Protein-tyrosine kinase 6 (Homo sapiens) (UniProt Q13882); settings: at 0.1 µM
Sequence of Protein-tyrosine kinase 6 (Homo sapiens) (Q13882 whole entry, looked up): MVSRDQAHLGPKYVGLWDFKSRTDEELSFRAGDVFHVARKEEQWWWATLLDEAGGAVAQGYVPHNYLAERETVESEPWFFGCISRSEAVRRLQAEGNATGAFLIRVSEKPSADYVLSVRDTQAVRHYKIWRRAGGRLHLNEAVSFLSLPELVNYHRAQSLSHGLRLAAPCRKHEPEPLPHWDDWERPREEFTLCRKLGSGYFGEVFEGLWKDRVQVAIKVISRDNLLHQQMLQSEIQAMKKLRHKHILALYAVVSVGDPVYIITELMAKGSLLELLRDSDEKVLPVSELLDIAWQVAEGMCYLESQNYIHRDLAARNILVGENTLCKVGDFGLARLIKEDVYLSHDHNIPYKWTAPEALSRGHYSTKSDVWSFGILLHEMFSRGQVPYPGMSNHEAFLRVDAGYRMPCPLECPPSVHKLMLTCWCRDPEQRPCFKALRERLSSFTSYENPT

[17] = target: Protein-tyrosine kinase 6 (Homo sapiens) (UniProt Q13882); settings: at 1 µM
[18] = target: Tyrosine-protein kinase BTK (Homo sapiens) (UniProt Q06187); settings: at 0.1 µM
Sequence of Tyrosine-protein kinase BTK (Homo sapiens) (Q06187 whole entry): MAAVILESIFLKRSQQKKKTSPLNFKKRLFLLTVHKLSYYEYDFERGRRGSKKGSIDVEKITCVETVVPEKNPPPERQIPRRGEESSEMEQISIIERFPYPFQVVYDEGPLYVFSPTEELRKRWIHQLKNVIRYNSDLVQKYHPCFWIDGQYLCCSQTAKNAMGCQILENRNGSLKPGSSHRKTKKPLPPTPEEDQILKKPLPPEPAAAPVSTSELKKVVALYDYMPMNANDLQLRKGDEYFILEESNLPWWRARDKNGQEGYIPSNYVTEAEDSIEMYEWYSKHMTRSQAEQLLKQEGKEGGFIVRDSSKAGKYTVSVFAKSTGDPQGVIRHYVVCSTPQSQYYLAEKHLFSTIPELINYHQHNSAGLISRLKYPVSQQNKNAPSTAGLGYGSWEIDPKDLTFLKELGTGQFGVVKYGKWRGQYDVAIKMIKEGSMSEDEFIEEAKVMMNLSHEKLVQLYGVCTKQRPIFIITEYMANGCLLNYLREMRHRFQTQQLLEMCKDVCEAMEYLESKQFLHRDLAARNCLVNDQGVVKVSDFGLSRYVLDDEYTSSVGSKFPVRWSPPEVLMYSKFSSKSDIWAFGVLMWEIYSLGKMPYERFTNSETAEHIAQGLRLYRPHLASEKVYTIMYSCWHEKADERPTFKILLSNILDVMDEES

[19] = target: Tyrosine-protein kinase BTK (Homo sapiens) (UniProt Q06187); settings: at 1 µM
[20] = target: Tyrosine-protein kinase CSK (Homo sapiens) (UniProt P41240); settings: at 0.1 µM;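 note: value given is the averaged percent inhibition of CSK kinase activity, from the GSK PKIS kinase inhibitor set screening panel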
Sequence of Tyrosine-protein kinase CSK (Homo sapiens) (P41240 2-450 limits assumed): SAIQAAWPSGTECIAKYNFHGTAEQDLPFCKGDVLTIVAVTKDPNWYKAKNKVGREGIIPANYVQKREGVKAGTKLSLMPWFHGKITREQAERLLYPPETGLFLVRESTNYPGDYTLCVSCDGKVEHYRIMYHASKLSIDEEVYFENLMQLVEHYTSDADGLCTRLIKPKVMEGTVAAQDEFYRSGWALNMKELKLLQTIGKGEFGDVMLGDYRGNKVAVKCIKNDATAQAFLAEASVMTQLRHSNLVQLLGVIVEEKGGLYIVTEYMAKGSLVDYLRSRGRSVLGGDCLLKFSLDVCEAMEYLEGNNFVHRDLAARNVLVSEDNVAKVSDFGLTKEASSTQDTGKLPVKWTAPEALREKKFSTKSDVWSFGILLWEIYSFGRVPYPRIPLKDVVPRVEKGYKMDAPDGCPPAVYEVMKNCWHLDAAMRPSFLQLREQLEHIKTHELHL

c1ccc(-c2n[nH]cc2-c2ccnc(-c3ccc(OCCN4CCOCC4)cc3)c2)nc1
inhibition [1]: 1.83%
inhibition [2]: 13.5%
inhibition [3]: 57.1%
inhibition [4]: 18.2%
inhibition [5]: 70%
inhibition [6]: -2.58%
inhibition [7]: 3.94%
inhibition [8]: 5.43%
inhibition [9]: 34.1%
inhibition [10]: 8.29%
inhibition [11]: 10.8%
inhibition [12]: 1.62%
inhibition [13]: 1.61%
inhibition [14]: 2.19%
inhibition [15]: 0.44%
inhibition [16]: -5.63%
inhibition [17]: -2.62%
inhibition [18]: 0.21%
inhibition [19]: 6.66%
inhibition [20]: -3.84%

CN1CCN(CCCNc2nc3ccc(Oc4ccc(NC(=O)Nc5cc(C(F)(F)F)ccc5F)cc4)cc3[nH]2)CC1
inhibition [1]: 32%
inhibition [2]: 4.8%
inhibition [3]: 10.8%
inhibition [4]: -0.51%
inhibition [5]: 13.6%
inhibition [6]: -3.93%
inhibition [7]: 0.57%
inhibition [8]: -0.15%
inhibition [9]: 15.4%
inhibition [10]: 0.85%
inhibition [11]: 27.5%
inhibition [12]: -2.37%
inhibition [13]: -2.3%
inhibition [14]: -1.87%
inhibition [15]: 2.63%
inhibition [16]: -0.99%
inhibition [17]: 1.35%
inhibition [18]: -3.09%
inhibition [19]: 1.43%
inhibition [20]: -0.95%

O=C(Nc1n[nH]c2cc(-c3ccccc3)ccc12)C1CC1
inhibition [1]: 82.8%
inhibition [2]: 22.3%
inhibition [3]: 68%
inhibition [4]: 13.5%
inhibition [5]: 63.8%
inhibition [6]: 3.37%
inhibition [7]: 4.86%
inhibition [8]: 6.15%
inhibition [9]: 31.2%
inhibition [10]: -8.55%
inhibition [11]: -6.73%
inhibition [12]: 1.88%
inhibition [13]: 6.79%
inhibition [14]: 4.11%
inhibition [15]: 4.88%
inhibition [16]: 2.71%
inhibition [17]: 6.62%
inhibition [18]: 1.13%
inhibition [19]: 2.12%
inhibition [20]: 2.97%

C/C(Nc1ccc(S(N)(=O)=O)cc1)=C1/C(=O)Nc2ccccc21
inhibition [1]: 12.2%
inhibition [2]: -0.47%
inhibition [3]: 12.8%
inhibition [4]: 1.79%
inhibition [5]: 11.7%
inhibition [6]: -1.33%
inhibition [7]: 14.2%
inhibition [8]: -0.23%
inhibition [9]: 10.1%
inhibition [10]: 0.11%
inhibition [11]: 10.5%
inhibition [12]: -0.72%
inhibition [13]: 12%
inhibition [14]: -4.07%
inhibition [15]: -0.17%
inhibition [16]: -2.78%
inhibition [17]: -1.43%
inhibition [18]: -2.32%
inhibition [19]: -1.09%
inhibition [20]: -5.47%

COc1ccc2ncn(-c3cc(O[C@H](C)c4ccccc4Cl)c(C(N)=O)s3)c2c1
inhibition [1]: 3.67%
inhibition [2]: 2.13%
inhibition [3]: 4.15%
inhibition [4]: -0.74%
inhibition [5]: 0.5%
inhibition [6]: -1.6%
inhibition [7]: 0.59%
inhibition [8]: -1.99%
inhibition [9]: -0.05%
inhibition [10]: -9.61%
inhibition [11]: -8.67%
inhibition [12]: -1.08%
inhibition [13]: -2.12%
inhibition [14]: 3.14%
inhibition [15]: 4.61%
inhibition [16]: -0.06%
inhibition [17]: 4.71%
inhibition [18]: -4.3%
inhibition [19]: -3.34%
inhibition [20]: 4.64%

NS(=O)(=O)c1ccc(Nc2cc(-c3ccc(O)c(F)c3)n[nH]2)cc1
inhibition [1]: 22.8%
inhibition [2]: 2.85%
inhibition [3]: 35.6%
inhibition [4]: 0.38%
inhibition [5]: 34.8%
inhibition [6]: -2.35%
inhibition [7]: 8.38%
inhibition [8]: 0.56%
inhibition [9]: 16.9%
inhibition [10]: 1.86%
inhibition [11]: 1.05%
inhibition [12]: -1.01%
inhibition [13]: 12.1%
inhibition [14]: -5.24%
inhibition [15]: -1.41%
inhibition [16]: -4.55%
inhibition [17]: -9.05%
inhibition [18]: -1.3%
inhibition [19]: -0.82%
inhibition [20]: -8.87%
